Assay results: article PMC6792352, “Limited Chemical Structural Diversity Found to Modulate Thyroid Hormone Receptor in the Tox21 Chemical Library” (Environmental Health Perspectives, 2019)

tested on: thyroid hormone receptor (endogenous TRα and TRβ); set-up: species or system GH3-TRE-Luc (rat pituitary); GH3-TRE-Luc luciferase reporter, antagonist mode against 1 nM T3, loss of signal, qHTS; conditions: read-out: Average AC50 (uM) GH3-TRE-Antag, antagonist mode, 1 nM T3, no GH3 cytotoxicity hit

Structure (SMILES)	AC50
CCN(CC)CCOCCOC(=O)C1(c2ccccc2)CCCC1 [Carbetapentane]	11 µM
CON(C)C(=O)Nc1ccc(Cl)c(Cl)c1 [Linuron]	61.4 µM
CCCCC(CC)COC(=O)C(C#N)=C(c1ccccc1)c1ccccc1 (stereo not drawn) [2-Ethylhexyl-2-cyano-3,3-diphenylacrylate]	31 µM
